GLP-1R agonist: qHTS of GLP-1 Receptor Agonists; HEK293 GLP-1R CRE-luciferase, luminescence, 4-6 h; cells express a hypersensitive GLP-1R form; Potency, µM (titrated, usually from 45.6 µM), for the others: top-dose activation, hits mostly activators; 380,000 tested, 0.007% active; Glucagon-like peptide 1 receptor (Homo sapiens), P43220; further: potency means the concentration at half of the fitted maximal effect; % of control where 0% means no effect
Target sequence (P43220 whole entry, looked up): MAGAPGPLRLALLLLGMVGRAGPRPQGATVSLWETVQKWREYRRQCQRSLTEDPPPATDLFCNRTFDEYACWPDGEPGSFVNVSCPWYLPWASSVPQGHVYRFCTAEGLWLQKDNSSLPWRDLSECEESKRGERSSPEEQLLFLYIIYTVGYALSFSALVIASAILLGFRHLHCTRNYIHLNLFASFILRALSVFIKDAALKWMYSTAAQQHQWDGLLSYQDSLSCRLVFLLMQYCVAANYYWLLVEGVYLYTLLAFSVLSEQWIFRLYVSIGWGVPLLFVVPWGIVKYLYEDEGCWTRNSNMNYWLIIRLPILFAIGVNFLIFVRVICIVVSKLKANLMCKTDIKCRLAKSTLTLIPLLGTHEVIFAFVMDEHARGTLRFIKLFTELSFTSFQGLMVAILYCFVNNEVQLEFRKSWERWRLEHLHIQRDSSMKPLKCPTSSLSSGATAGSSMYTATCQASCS
HEK293 tox: qHTS of GLP-1 Receptor Inverse Agonists: Cytotox Screen | HEK293 cAMP-luciferase reporter cells, luminescence, 24 h | Potency, µM (doses to about 38.3 µM), for the others: top-dose activity change, negative = inhibition, usual class: inhibitors | 410,000 tested, 0.13% active;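 further: loss of luciferase light is scored as toxicity; potency means the concentration at half of the fitted maximal effect; on the % scale 0 is the no-effect control and ±100 the full control effect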
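Here, cytotoxicity is scored as loss of luminescence. The MLSMR collection was tested on cells seeded in medium containing 10% Nu serum, with a 24 hr compound exposure preceded by 12 hours of culture.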
CCT chaperon mod: High-Throughput Screening for Modulators of Cytosolic Chaperonin Activity. 360,000 tested, 0.3% active. AID 651819, 2012. activity change, % (no concentration beside the values), hits read low. purified chaperonin ATPase assay, HTRF ADP detection, 30 min; in the data active means activity change below about -30%; further: on the % scale 0 is the no-effect control and ±100 the full control effect
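ATPase activity: ADP formed was measured by HTRF Transcreener (665/615 nm ratio) after 30 min at 37 deg C with 10 uM ATP. Compounds screened at one 76 uM concentration against 40 or 20 nM TRiC in Tris pH 7.4/KCl/MgCl2/DTT buffer.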
uPA generation: qHTS for Inhibitors of Cell Surface uPA Generation; Potency, µM (titrated, usually from 38.3 µM), without a hit: at the top dose activity change, negative = inhibition, most hits filed as inhibitors; cell surface uPA generation assay, qHTS; 330,000 tested, 0.31% active; AID 540303, 2011; active means well fitted inhibition curve with a large enough effect; inconclusive means small, poorly fitted or top-dose-only effect; inactive means no such curve, though single readings can be large or run the other way; tested in mouse RAW 264.7 cells; further: potency means the concentration at half of the fitted maximal effect; on the % scale 0 is the no-effect control and ±100 the full control effect; nearly all actives have a fitted effect of over 55% in size
Mm-Cpn inhibitor: Inhibitors of TCP-1 ring complex (TRiC) of Methanococcus maripaludis (MmCpn): qHTS; Chaperonin Mm-Cpn (Methanococcus maripaludis); purified Mm-Cpn ATPase, ADP Transcreener TR-FRET; Potency, µM (doses to about 76.9 µM), inactives show top-dose activity, negative = inhibition, hits mostly inhibitors; 330,000 tested, 0.031% active; AID 504842, 2011; further: potency means the concentration at half of the fitted maximal effect; on the % scale 0 is the no-effect control and ±100 the full control effect; nearly all actives have a fitted effect of over 80% in size
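Quantitative HTS used 25 nM Mm-CPN and 10 uM ATP in magnesium/KCl Tris buffer, pH 7.4, with 1 mM DTT. Hydrolysis ran 30 min at 37°C; ADP was read by HTRF.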
GLP1R inv ag: qHTS of GLP-1 Receptor Inverse Agonists (Inhibition Mode) | 410,000 tested, 1.6% active | Glucagon-like peptide 1 receptor (Homo sapiens), P43220 | Potency, µM (highest dose often 38.3 µM), inactives show at the highest dose activity change, negative = inhibition, hits mostly inhibitors | HEK293 GLP-1R CRE-luciferase, luminescence, 24 h; GLP-1R form is constitutively active | AID 624417, 2012; further: potency means the concentration at half of the fitted maximal effect; on the % scale 0 is the no-effect control and ±100 the full control effect; nearly all actives have a fitted effect of over 55% in size
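HEK293 cells stably co-expressing a cAMP-responsive luciferase reporter and constitutively active GLP-1R were seeded, incubated 12 h, then exposed to compounds for 24 h at 37 C. Luminescence was read 12 min after detection reagent; inverse agonists lower signal.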
* marks the source's active call; other numbers are inactive results. Only some compounds are listed: those with a hit (about 2.2% of all), similar ones and a draw of the others. Unless noted, the call rests on the fitted dose curve; in most records, active means well fitted curve in the direction sought with a large enough effect; inconclusive means small, poorly fitted or top-dose-only effect, or another doubt; inactive means no such curve, though single readings can be large; an effect the other way counts as inactive or inconclusive.

Results for Cc1ccc(CCNC(=O)c2ccc(Cn3c(=O)c4cccn4c4cccnc43)cc2)cc1 ?
HEK293 tox: -3.7%; GLP1R inv ag: 18.9%

What do the screens show for `Cc1nc2ccc(NC(=O)c3ccc(N4C(=O)CCC4=O)cc3)cc2s1`?
GLP-1R agonist: 7.6%; HEK293 tox: 4.0%; CCT chaperon mod: 2.4; uPA generation: -0.5%; Mm-Cpn inhibitor: -3.0%; GLP1R inv ag: -6.9%

How did Cc1cccc(NS(=O)(=O)c2ccc3c(c2)CCN3C(=O)C2CCC2)c1 do in these assays?
GLP-1R agonist: 7.7%; HEK293 tox: 3.9%; GLP1R inv ag: inconclusive

Results for Cc1cccc(-n2cc(CN(C)Cc3nccn3C)c(-c3cccc(F)c3)n2)c1 ?
GLP-1R agonist: -5.0%; HEK293 tox: inconclusive; CCT chaperon mod: 1.1; uPA generation: 0.5%; Mm-Cpn inhibitor: 0.1%; GLP1R inv ag: inconclusive

How did Cc1ccc(OCc2cc(C(=O)N3CCCCCCC3)no2)cc1C do in these assays?
GLP-1R agonist: 18.0%; HEK293 tox: 4.0%; CCT chaperon mod: -2.1; uPA generation: -5.5%; Mm-Cpn inhibitor: 0.6%; GLP1R inv ag: inconclusive

What do the screens show for `CC(C)CC(N)c1csc(NC(=O)Nc2ccccc2C(C)C)n1` (centres undefined)?
GLP-1R agonist: 4.5%; HEK293 tox: inconclusive; CCT chaperon mod: 0.5; GLP1R inv ag: 10µM*

How did O=C(CSc1ccccc1)N1CCc2c([nH]c3ccccc23)C1c1ccc(Cl)cc1 (centres undefined) do in these assays?
HEK293 tox: 0.9%; GLP1R inv ag: 5.01µM*

How did Cc1ccccc1C(=O)Nc1cc(-c2cc(C(C)(C)C)oc2C)nn1C do in these assays?
GLP-1R agonist: 22.9%; HEK293 tox: -8.8%; CCT chaperon mod: -1.1; uPA generation: 3.1%; Mm-Cpn inhibitor: -1.2%; GLP1R inv ag: 10µM*

Results for Cc1ccc(C(=O)Cn2c(=N)n(CCN3CCOCC3)c3ccccc32)cc1 ?
GLP-1R agonist: 5.0%; HEK293 tox: 2.51µM*; CCT chaperon mod: -0.5; uPA generation: -3.0%; Mm-Cpn inhibitor: -1.4%; GLP1R inv ag: inconclusive

How did O=C(NC(=S)N1CCN(c2c(Cl)cccc2[N+](=O)[O-])CC1)c1cccs1 do in these assays?
GLP-1R agonist: -0.1%; HEK293 tox: 7.08µM*; CCT chaperon mod: -2.6; uPA generation: -1.1%; Mm-Cpn inhibitor: 0.2%; GLP1R inv ag: 0.0%

What do the screens show for `Cn1cnnc1Sc1ccc(C(=O)OCC(=O)NC2CC2)cc1[N+](=O)[O-]`?
GLP-1R agonist: 7.5%; HEK293 tox: 6.3%; CCT chaperon mod: 1.5; uPA generation: 2.5%; Mm-Cpn inhibitor: -2.1%; GLP1R inv ag: 2.9%

How did CCn1c(=N)n(CC(=O)c2ccc(Cl)c(Cl)c2)c2ccccc21 do in these assays?
GLP-1R agonist: 15.1%; HEK293 tox: -26.1%; CCT chaperon mod: 0.0; uPA generation: 0.4%; Mm-Cpn inhibitor: -0.1%; GLP1R inv ag: inconclusive

How did CC(C)c1ccc(NC(=O)C(c2ccccc2)N2CCN(C(=O)c3ccco3)CC2)cc1 (centres undefined) do in these assays?
GLP-1R agonist: -0.8%; HEK293 tox: -4.4%; CCT chaperon mod: -0.1; uPA generation: -1.1%; Mm-Cpn inhibitor: -0.8%; GLP1R inv ag: inconclusive

What do the screens show for `Cc1csc2nc(-c3cccc(NC(=O)C(C)C)c3)cn12`?
HEK293 tox: -9.3%; GLP1R inv ag: 5.5%

What do the screens show for `O=C(c1ccc2c(c1)CCC2)N1CCN(Cc2c(F)cccc2Cl)CC1`?
GLP-1R agonist: -7.4%; HEK293 tox: 1.9%; CCT chaperon mod: 0.8; GLP1R inv ag: 10µM*

Screening data (PubChem)
